# Compound activity: PubChem, The Scripps Research Institute Molecular Screening Center
# Hits are enriched below; roughly 4.1% of the tested compounds scored in any of these assays.
# hcDAF12 agonist = H. contortus DAF-12 activation, primary screen; HEK293 hcDAF-12 lit1-tk-luc reporter, luminescence; 0% DMSO, 100% Δ7-dafachronic acid; activation, % at 6.8 µM; 370,000 compounds, 1.4% hits;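 active means activation above the mean of all tested compounds plus 3 SD, cut at about 5.5% in these data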;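 further: 100% = response to 3 µM Δ7-dafachronic acid high control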
# DAX1 inh-1 = NR0B1 (DAX1) inhibition; HEK293 Gal4-DAX1 luciferase reporter, luminescence; P51843; inhibition, % at 6.75 µM; 340,000 compounds, 0.99% hits; AID 504766;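 active means inhibition above the mean over all tested compounds plus 3 SD, cut at about 4.2% in these data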;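 further: 0% = DAX1-transfected cells with DMSO and 100% = empty-vector control cells with DMSO; inhibition shows as a rise in luminescence from relieved DAX1 repression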
# DAX1 inh-2 = DAX1 (NR0B1) inhibition, primary screen. HEK293T StAR-luciferase reporter, SF-1/DAX-1 repression relief. inhibition, % at 6.8 µM. 370,000 compounds, 1.1% hits;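 active means inhibition above the mean over all tested compounds plus 3 SD, cut at about 3.6% in these data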;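 further: 0% = DAX-1 cells with DMSO and 100% = cells lacking DAX-1 with DMSO; higher inhibition means more luminescence from relief of DAX-1 repression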
# hgDAF12 agonist = agonists of H. glycines DAF-12 nuclear receptor; HEK293 GAL4-hgDAF12 UAS-luciferase reporter, agonist luminescence; normalized to butyrate control; 370,000 compounds, 1.8% hits; activation, % at 6.8 µM; AID 687014;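 active means activation above a cutoff set at the mean of all screened compounds plus 3 SD, cut at about 10% in these data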;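 further: 0% = DMSO wells and 100% = sodium butyrate wells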
# ssDAF12 agonist = activates DAF-12 receptor from parasite S. stercoralis | HEK293 ssDAF-12/GRIP1 lit1-tk-luc reporter, luminescence; % of 3 µM dafachronic acid response | activation, % at 6.8 µM | 370,000 compounds, 1% hits | AID 652126;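 active means activation above the mean over all tested compounds plus 3 SD, cut at about 0.9% in these data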;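 further: 0% = DMSO-only wells and 100% = 3 µM delta7-dafachronic acid wells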
# hgDAF12 ag = hgDAF-12 agonism, confirmation assay; shares compounds with hgDAF12 agonist; HEK293 GAL4-hgDAF12 luciferase reporter, agonist mode; percent of butyrate response; activation, % at 6.8 µM; 3,300 compounds, 80% hits; AID 743050;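 active means mean activation over triplicate wells above the hit cutoff derived from the earlier primary screen, cut at about 11% in these data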;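 further: 0% = DMSO low control and 100% = 2 mM sodium butyrate high control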
# LXR ag 2 = counter-screen for DAF-12 agonists: agonists of human LXR-beta; AID 743051; 3,300 tested, under 10 active; HEK293 Gal4-LXR luciferase reporter, 24 h; activation, % at 6.8 µM; shares compounds with hgDAF12 agonist;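 active means mean activation of the triplicate above a set limit carried over from the primary screen, none filed active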
# Target sequence (P55055 whole entry, looked up, the tested form may be a part): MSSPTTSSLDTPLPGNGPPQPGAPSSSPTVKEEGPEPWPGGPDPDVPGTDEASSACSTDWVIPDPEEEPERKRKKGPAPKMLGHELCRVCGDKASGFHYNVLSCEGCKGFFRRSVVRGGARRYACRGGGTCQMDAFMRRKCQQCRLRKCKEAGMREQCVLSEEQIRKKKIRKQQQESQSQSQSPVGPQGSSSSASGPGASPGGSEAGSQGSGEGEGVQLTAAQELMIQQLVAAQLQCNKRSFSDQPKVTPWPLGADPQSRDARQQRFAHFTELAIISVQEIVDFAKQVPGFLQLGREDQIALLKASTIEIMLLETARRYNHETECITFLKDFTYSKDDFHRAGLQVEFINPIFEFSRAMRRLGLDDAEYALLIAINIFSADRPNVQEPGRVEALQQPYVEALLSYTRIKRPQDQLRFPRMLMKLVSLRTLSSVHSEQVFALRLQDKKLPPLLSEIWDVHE
# An asterisk follows results filed as active; . = not tested or not shown.
SMILES,hcDAF12 agonist,DAX1 inh-1,DAX1 inh-2,hgDAF12 agonist,ssDAF12 agonist,hgDAF12 ag,LXR ag 2
C/C(=N/NC(=O)c1cc(C2CC2)[nH]n1)c1cccs1,5.7*,-2,3.8*,15*,0,9,1
COc1cc(NC(=O)c2ccccc2)c(C)cc1NC(=O)CSc1nnc(-c2ccco2)n1Cc1ccco1,1,.,0,-3,-1,.,.
Nc1nc(-c2ccc3c(c2)CCCC3)cs1,2,1,2,16*,0,11*,1
O=C(NCc1ccco1)c1cc(-c2cccs2)on1,3,3,1,23*,-1,22*,0
CCOc1cc(C)nc(N2CCC(C(=O)NC3CC3)CC2)n1,2,1,0,4,-1,.,.
NS(=O)(=O)c1ccccc1NC(=S)Nc1ccccc1S(N)(=O)=O,-2,1,0,0,-1,.,.
C(#CC1=CCCCC1)CNCC1CC1,-1,.,0,6,-1,.,.
C/C(=N\NC(=O)COc1ccccc1[N+](=O)[O-])c1cccs1,4,0,2,15*,0,11*,0
Cc1cc(C)n(C(=O)Cn2nc(C)c(Br)c2C)n1,0,0,0,0,-1,.,.
CC(C)COCc1ccc(O)c2ncccc12,1,-1,0,-3,0,.,.
CC(=O)Nc1cc(F)c2c(c1F)Cc1cc(F)ccc1-2,3,3,2,16*,0,12*,0
CCCCc1ccc(Nc2ncnc3nc[nH]c23)cc1,3,2,3,13*,0,8,0
Cc1cccc(NC(=O)c2ccco2)c1C,1,2,0,-1,-1,.,.
COc1cccc(C(=O)O/N=C(\N)c2ccncc2)c1,2,2,2,17*,-1,16*,1
O=C(c1ccc(F)cc1F)N(Cc1ccccn1)CC1CCCO1 (configuration not stated),-2,.,0,2,-1,.,.
C[C@@H]1COc2cc(N3CCCCC3)ccc2S(=O)(=O)N1,2,.,1,7,0,.,.
CC1=Nc2ccccc2N=C(NC(=O)c2ccccc2)C1c1ccc(Cl)cc1 (configuration not stated),0,1,2,18*,0,-3,0
c1cnc2ccc(-c3ccc4ncccc4c3)cc2c1,5,4,3.8*,14*,-1,17*,1
CNc1nc(-c2ccc3c(c2)CCN3C(=O)c2ccccc2F)cs1,5,1,3.9*,23*,0,18*,1
COc1ccc(C(=O)c2ccc(Br)cc2)cc1,-1,2,1,3,-1,.,.
CC(C)Oc1cccc(-c2csc(N3CCC(C(N)=O)CC3)n2)c1,3,.,.,15*,0,9,1
C=CCn1c(C)cc(C(=O)Cn2c(C(C)O)nc3ccccc32)c1C (configuration not stated),0,0,0,-3,-1,.,.
CC(C)(C)NC(=O)CON=C1c2ccccc2-c2ccccc21,-5,-2,0,0,-2,.,.
Cc1ccc(CNC(=O)CCCCCNC(=O)N2CCn3c2nc2ccccc23)cc1,0,0,0,4,-1,.,.
CCCCc1ccc2nc(NC(=O)c3ccco3)sc2c1,5,.,.,22*,0,19*,1
SMILES,hcDAF12 agonist,DAX1 inh-1,DAX1 inh-2,hgDAF12 agonist,ssDAF12 agonist,hgDAF12 ag,LXR ag 2
CC1CCCCC12NC(=O)N(CC(=O)NCc1cccs1)C2=O (configuration not stated),-1,0,1,-1,-2,.,.
Cn1c(-c2ccc(Br)o2)nc2ccccc21,5.8*,2,3.7*,15*,1.0*,15*,1
CNS(=O)(=O)c1ccc(NC(=O)c2ccccn2)cc1,3,1,1,14*,0,9,0
CCCCN(C(=O)c1cc2c(s1)CCCCC2)c1c(N)n(CC(C)C)c(=O)[nH]c1=O,1,-1,0,-1,-1,.,.
CCCCNC(=O)c1ccc(CNc2c(N3CCC(C(=O)OCC)CC3)c(=O)c2=O)cc1,-1,0,1,3,-1,.,.
C#CCNC(=O)C1=C[C@H](C2CCCCC2)C[C@H](OCCCCO)O1,-1,1,0,2,-1,.,.
COc1ccc(C(=O)CSc2nnc(-c3cccnc3)n2-c2ccccc2)cc1,1,.,-1,4,-2,.,.
CCc1ccc(NC(=O)Nc2cccs2)cc1,4,2,1,14*,0,18*,1
CC(=O)C(/C=N/c1cc(-c2ccc(C)cc2)nn1-c1ccccc1)=C(\C)O,5.6*,1,3,19*,1.1*,10,0
O=C(Nc1ccc2c(c1)OCO2)OC1CCC12CCCCC2 (configuration not stated),0,.,3,15*,0,13*,0
Cc1cc(NC(=O)C(C)(C)C)no1,-1,-1,1,4,-1,.,.
CSCC(=O)Nc1nc(-c2ccc3c(c2)OCCO3)cs1,2,4,3,17*,0,14*,1
O=C(N/N=C/c1cccc(O)c1)c1csc2ccccc12,-1,2,0,2,-1,.,.
COc1ccc(NC(=O)CCNC(=O)N2CC(=O)Nc3ccccc32)cc1,0,1,1,3,-1,.,.
C/C(=N\NC(=O)c1ccco1)c1ccc(NC(=O)c2ccccc2)cc1,1,0,2,14*,0,6,0
CC(C)c1ccc(NC(=O)Nc2cnccn2)cc1,0,0,3,16*,-1,14*,1
Cc1ccc(C(=O)COc2ncnc3cc(Cl)ccc23)cc1,0,.,0,-2,-1,.,.
CCc1ccc(NC(=O)c2ccccc2SC)cc1,1,2,3,16*,1,4,0
COc1ccc(N/C=C\C(=O)c2ccc(C)cc2)cc1OC,-1,1,0,1,-1,.,.
